Data reported in PubChem BioAssay (EPA / NIEHS).
Results filed as inconclusive are left out. Calls of active or inactive are those of the source. Rule for the calls: active = hit-call score of the fitted dose curve at least 0.9, where 1 is the maximum; inconclusive = response in the unintended direction; inactive = score below 0.9.

Test: Tanguay_ZF_120hpf_YSE_legacy: (Legacy) Oregon State University Tanguay Lab 120 Hour Post-fertilization zebrafish Assay for Yolk Sac Edema (AID 2283634);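 for AC50: actives raise the incidence of yolk sac edema above the DMSO baseline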
Summary of the method: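 Dechorionate (pronase, 4 hpf) → place one 6 hpf embryo per well → static compound exposure, sealed and foil-covered, 28C, to 120 hpf → record yolk sac edema as present or absent. Final DMSO 0.64%.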

Structure (SMILES)	outcome	AC50
Clc1nc(Cl)nc(Nc2ccccc2Cl)n1	inactive	–
Nc1cnn(-c2ccccc2)c(=O)c1Cl	inactive	–
COP(=O)(OC)O/C(C)=C/C(=O)N(C)C	inactive	–
CCNC(=O)NC(=O)C(C#N)=NOC	–	37.8 µM (active)
CC(C)=CC1C(C(=O)OCc2coc(Cc3ccccc3)c2)C1(C)C (centres undefined)	inactive	–
CN/C(=N\[N+](=O)[O-])NCc1cnc(Cl)s1	inactive	–
CN=C=S	inactive	–
CC(C)Nc1nc(Cl)nc(NC(C)C)n1	inactive	–
Cc1cnc(C2=NC(C)(C(C)C)C(=O)N2)c(C(=O)O)c1 (centres undefined)	inactive	–
CCCC(=NOCC)C1=C(O)CC(CC(C)SCC)CC1=O (centres undefined)	inactive	–
CCOP(=S)(OCC)Oc1nc(Cl)n(C(C)C)n1	–	37.4 µM (active)
CCOc1cc(C(C)(C)C)ccc1C1COC(c2c(F)cccc2F)=N1 (centres undefined)	inactive	–
N#CN=C1SCCN1Cc1ccc(Cl)nc1	inactive	–
COC(=O)c1c(C(F)F)nc(C(F)(F)F)c(C2=NCCS2)c1CC(C)C	inactive	–
O=P(O)(O)CCCl	inactive	–
Clc1cccc(C(Cl)(Cl)Cl)n1	inactive	–
COc1cc(Cl)c(OC)cc1Cl	inactive	–

Structure (SMILES)	outcome	AC50
CC(C)C1(C)N=C(c2ncccc2C(=O)O)NC1=O (centres undefined)	inactive	–
CC1(C)CON(Cc2ccccc2Cl)C1=O	inactive	–
COC(=O)NC(=S)Nc1ccccc1NC(=S)NC(=O)OC	–	47.7 µM (active)
CCOc1nc(C(Cl)(Cl)Cl)ns1	inactive	–
COCc1cnc(C2=NC(C)(C(C)C)C(=O)N2)c(C(=O)O)c1 (centres undefined)	inactive	–
CCSC(=O)N1CCCCCC1	inactive	–
O=C(O)c1c(Cl)ccc2cc(Cl)cnc12	inactive	–
CCC(C)n1c(=O)[nH]c(C)c(Br)c1=O (centres undefined)	inactive	–
CCNP(=S)(OC)O/C(C)=C/C(=O)OC(C)C (centres undefined)	inactive	–
Cc1cc(C)nc(Nc2ccccc2)n1	inactive	–
COc1cc(OC)nc(NC(=O)NS(=O)(=O)c2ncccc2OCC(F)(F)F)n1	inactive	–
CCN(CC)c1nc(C)cc(OP(=S)(OC)OC)n1	inactive	–
CS(=O)(=O)c1cc(C(F)(F)F)ccc1C(=O)c1cnoc1C1CC1	inactive	–
CCCCOCN(C(=O)CCl)c1c(CC)cccc1CC	inactive	–
CNC(=O)Oc1cccc2ccccc12	inactive	–
N#Cc1c(Cl)cccc1Cl	inactive	–
Cc1nc(N(C)C)nc(OC(=O)N(C)C)c1C	inactive	–

Test: Tanguay_ZF_120hpf_AXIS_legacy: (Legacy) Oregon State University Tanguay Lab 120 Hour Post-fertilization zebrafish Assay for Body Axis Malformation (AID 2283635);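 for AC50: potency for an increased fraction of larvae scored with body axis malformation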
Summary of the method: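 Chorion is removed with pronase at 4 hpf, then single 6 hpf embryos are dosed (final DMSO 0.64%) and held statically at 28C in sealed, foil-covered plates. At 120 hpf body axis malformation is recorded as present or absent.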

Structure (SMILES)	outcome	AC50
Clc1nc(Cl)nc(Nc2ccccc2Cl)n1	inactive	–
Nc1cnn(-c2ccccc2)c(=O)c1Cl	inactive	–
COP(=O)(OC)O/C(C)=C/C(=O)N(C)C	inactive	–
CCNC(=O)NC(=O)C(C#N)=NOC	–	46 µM (active)
CC(C)=CC1C(C(=O)OCc2coc(Cc3ccccc3)c2)C1(C)C (centres undefined)	inactive	–
CN/C(=N\[N+](=O)[O-])NCc1cnc(Cl)s1	inactive	–
CN=C=S	inactive	–
CC(C)Nc1nc(Cl)nc(NC(C)C)n1	inactive	–
Cc1cnc(C2=NC(C)(C(C)C)C(=O)N2)c(C(=O)O)c1 (centres undefined)	inactive	–
CCCC(=NOCC)C1=C(O)CC(CC(C)SCC)CC1=O (centres undefined)	inactive	–
CCOP(=S)(OCC)Oc1nc(Cl)n(C(C)C)n1	–	14.4 µM (active)
CCOc1cc(C(C)(C)C)ccc1C1COC(c2c(F)cccc2F)=N1 (centres undefined)	inactive	–
N#CN=C1SCCN1Cc1ccc(Cl)nc1	inactive	–
COC(=O)c1c(C(F)F)nc(C(F)(F)F)c(C2=NCCS2)c1CC(C)C	inactive	–
O=P(O)(O)CCCl	inactive	–
Clc1cccc(C(Cl)(Cl)Cl)n1	inactive	–

Structure (SMILES)	outcome	AC50
COc1cc(Cl)c(OC)cc1Cl	inactive	–
CC(C)C1(C)N=C(c2ncccc2C(=O)O)NC1=O (centres undefined)	inactive	–
COC(=O)NC(=S)Nc1ccccc1NC(=S)NC(=O)OC	inactive	–
CCOc1nc(C(Cl)(Cl)Cl)ns1	inactive	–
CCSC(=O)N1CCCCCC1	inactive	–
O=C(O)c1c(Cl)ccc2cc(Cl)cnc12	inactive	–
CCNP(=S)(OC)O/C(C)=C/C(=O)OC(C)C (centres undefined)	inactive	–
COc1cc(OC)nc(NC(=O)NS(=O)(=O)c2ncccc2OCC(F)(F)F)n1	inactive	–
CCN(CC)c1nc(C)cc(OP(=S)(OC)OC)n1	inactive	–
CS(=O)(=O)c1cc(C(F)(F)F)ccc1C(=O)c1cnoc1C1CC1	inactive	–
CCOc1nc(F)cc2nc(S(=O)(=O)Nc3c(Cl)cccc3Cl)nn12	inactive	–
CCCCOCN(C(=O)CCl)c1c(CC)cccc1CC	inactive	–
CNC(=O)Oc1cccc2ccccc12	inactive	–
N#Cc1c(Cl)cccc1Cl	inactive	–
Cc1nc(N(C)C)nc(OC(=O)N(C)C)c1C	inactive	–

Test: Tanguay_ZF_120hpf_EYE_legacy: (Legacy) Oregon State University Tanguay Lab 120 Hour Post-fertilization zebrafish Assay for Eye Malformation (AID 2283636);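 note: binary presence or absence of eye malformation scored by brightfield in 120 hpf larvae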
Summary of the method: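 Static waterborne exposure of dechorionated zebrafish embryos (strain Tropical 5D), 6 to 120 hpf, sealed plates at 28C, 0.64% DMSO vehicle. Eye malformation is scored as a binary endpoint, with gain of signal analysed relative to DMSO.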

Structure (SMILES)	outcome	AC50
CNC(=O)N(C)c1nnc(C(C)(C)C)s1	inactive	–
Clc1nc(Cl)nc(Nc2ccccc2Cl)n1	inactive	–
Nc1cnn(-c2ccccc2)c(=O)c1Cl	inactive	–
COP(=O)(OC)O/C(C)=C/C(=O)N(C)C	inactive	–
CCNC(=O)NC(=O)C(C#N)=NOC	–	51.5 µM (active)
CC(C)=CC1C(C(=O)OCc2coc(Cc3ccccc3)c2)C1(C)C (centres undefined)	inactive	–
CN/C(=N\[N+](=O)[O-])NCc1cnc(Cl)s1	inactive	–
CN=C=S	inactive	–
CC(C)Nc1nc(Cl)nc(NC(C)C)n1	inactive	–
Cc1cnc(C2=NC(C)(C(C)C)C(=O)N2)c(C(=O)O)c1 (centres undefined)	inactive	–
CCCC(=NOCC)C1=C(O)CC(CC(C)SCC)CC1=O (centres undefined)	inactive	–
CCOP(=S)(OCC)Oc1nc(Cl)n(C(C)C)n1	inactive	–
CCOc1cc(C(C)(C)C)ccc1C1COC(c2c(F)cccc2F)=N1 (centres undefined)	inactive	–
N#CN=C1SCCN1Cc1ccc(Cl)nc1	inactive	–
O=P(O)(O)CCCl	inactive	–
Clc1cccc(C(Cl)(Cl)Cl)n1	inactive	–
COc1cc(Cl)c(OC)cc1Cl	inactive	–

Structure (SMILES)	outcome	AC50
CC(C)C1(C)N=C(c2ncccc2C(=O)O)NC1=O (centres undefined)	inactive	–
CC1(C)CON(Cc2ccccc2Cl)C1=O	inactive	–
COC(=O)NC(=S)Nc1ccccc1NC(=S)NC(=O)OC	inactive	–
CCOc1nc(C(Cl)(Cl)Cl)ns1	inactive	–
COCc1cnc(C2=NC(C)(C(C)C)C(=O)N2)c(C(=O)O)c1 (centres undefined)	inactive	–
CCSC(=O)N1CCCCCC1	inactive	–
O=C(O)c1c(Cl)ccc2cc(Cl)cnc12	inactive	–
CCC(C)n1c(=O)[nH]c(C)c(Br)c1=O (centres undefined)	inactive	–
CCNP(=S)(OC)O/C(C)=C/C(=O)OC(C)C (centres undefined)	inactive	–
Cc1cc(C)nc(Nc2ccccc2)n1	inactive	–
COc1cc(OC)nc(NC(=O)NS(=O)(=O)c2ncccc2OCC(F)(F)F)n1	inactive	–
CCN(CC)c1nc(C)cc(OP(=S)(OC)OC)n1	inactive	–
CS(=O)(=O)c1cc(C(F)(F)F)ccc1C(=O)c1cnoc1C1CC1	inactive	–
CCCCOCN(C(=O)CCl)c1c(CC)cccc1CC	inactive	–
CNC(=O)Oc1cccc2ccccc12	inactive	–
N#Cc1c(Cl)cccc1Cl	inactive	–
Cc1nc(N(C)C)nc(OC(=O)N(C)C)c1C	inactive	–
